PubChem BioAssay (NCI)
Where “and” joins values, the source holds several entries; their conditions need not be identical. Equal values may be shown once. This is part of a sample that, as a whole, favours compounds with a hit. Of some 83,000 tested, about 20% had one in any assay.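 Interpretation: 100, growth as untreated; towards 0, rising growth inhibition; 0, no net growth; 0 to -100, cell death. Compounds scoring below 10 were considered active.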 Calls of active or inactive are those of the source.

System: MDA-MB-468 breast
Experiment: NCI-60 one-dose screen, 48 h (100 = growth as untreated, 0 = no growth, -100 = all killed)
Settings: 10 µM unless noted

Row | Structure (SMILES) | growth
1 | CC1(C)N=C(N)N=C(N)N1c1ccc(CCCCc2ccc(Cl)cc2S(=O)(=O)F)c(Cl)c1 | -22.1% (active)
2 | COc1cc(/C=C(/C)[N+](=O)[O-])ccc1O | -85.4% (active) and -90.3% (active)
3 | Cc1cc(N(CCCl)CCCl)ccc1C=Nc1ccc(-c2csc(-c3ccccc3)n2)cc1 | 3.69% (active)
4 | CC(=O)[C@H]1CC[C@H]2[C@@H]3CC[C@H]4C[C@H](N)CC[C@]4(C)[C@H]3CC[C@]12C | 64.1% (inactive)
5 | C[C@]12CC[C@H]3[C@@H](CC=C4c5nc(-c6ccc(Br)cc6)sc5CC[C@@]43C)[C@@H]1CC[C@@H]2O | 110% (inactive)
6 | CCOP(=O)(OCC)C(=O)N(CC)CC | 90.3% (inactive)
7 | CN1C(=O)NC(=O)C(N=Nc2ccc(Cl)cc2)C1=O (stereo not given) | 90.4% (inactive)
8 | COC12CC3C4=CCOC5CC(=O)N6c7ccccc7C1(CCN2C4)C6C53 (stereo not given) | 102% (inactive)
9 | COC[C@@H]1C[C@@]2(C)[C@@H](CC[C@@H]3[C@@H]2CC[C@@]2(C)[C@H]3CC[C@]2(C)O)CC1=O | 99% (inactive)
10 | COc1ccc2c(c1)c(-c1nc(-c3c[nH]c4ncccc34)cs1)cn2CCCCN1CCOCC1 | 39.3% (inactive)
11 | C[C@@H]1O[C@@H](O[C@H]2CC[C@@]3(C)[C@H](CCC4[C@@H]3C(O)C[C@]3(C)[C@@H](c5ccc(=O)oc5)CC[C@]43O)C2)[C@H](O)[C@H](O)[C@H]1O (stereo not given in full) | -59.8% (active)
12 | COC(C)(C)CCC[C@H](C)C/C=C/C(C)=C/C(=O)OC(C)C | 86.7% (inactive)
13 | C/C=C(/C)C(=O)O[C@H]1CC[C@@]2(C)[C@@H]3CC[C@H]4[C@]5(O)C[C@H](O)[C@@]6(O)[C@@H](CN7C[C@@H](C)CC[C@H]7[C@@]6(C)O)[C@]5(O)C[C@@]42O[C@@]13O | 106% (inactive)
14 | CCCCCCCCCCCCOc1ccc(C(=O)Oc2ccc(CSP3(=O)OCC4OC(n5cnc6c(N)ncnc65)C(F)C4OP(=O)(O)OCC4OC(n5ccc(=O)[nH]c5=O)C(F)C4O3)cc2)cc1 (stereo not given) | 108% (inactive)
15 | CC1(C)N=C(N)N=C(N)N1c1ccc(CCC(=O)Nc2ccc(S(=O)(=O)F)cc2)c(Cl)c1 | 64.2% (inactive)
16 | ClCc1ccc(Cl)c(Cl)c1 | 90.7% (inactive)
17 | Oc1c(I)cc(I)cc1I | 102% (inactive)
18 | CC(=O)O[C@@H]1C[C@H]2O[C@@H]3C=C(C)CC[C@]3(C)[C@]1(C)[C@]21CO1 | 39.3% (inactive)
19 | CC12CC(=O)C3(SC#N)C(CCC4=CC(=O)CCC43C)C1CCC2=O (stereo not given) | 24.5% (inactive)
20 | Cc1cccc(N=C2c3cc([N+](=O)[O-])ccc3-c3c2cc([N+](=O)[O-])cc3[N+](=O)[O-])c1 | -24.4% (active)

Row | Structure (SMILES) | growth
21 | CNC(=O)Oc1ccccc1-c1ccccc1 | 113% (inactive)
22 | Cc1ccccc1-n1c(/C=C\c2ccccn2)nc2ccccc2c1=O | 3.39% (active)
23 | CN(C)C(=O)Oc1ccccc1 | 113% (inactive)
24 | O=C1NC(=O)C(=Cc2cccn2CCCCCn2c3ccccc3c(=O)c3ccccc32)C(=O)N1 | 107% (inactive)
25 | CO[C@H](C(=O)O)[C@@H]1Cc2cc3cc(OC4CC(OC5CC(O)C(O)C(C)O5)C(O)C(C)O4)c(C)c(O)c3c(O)c2C(=O)[C@H]1OC1CC(OC2CC(OC3CC(C)(O)C(O)C(C)O3)C(O)C(C)O2)C(O)C(C)O1 (stereo not given in full) | -16.7% (active)
26 | C/C(=C\c1ccn(-c2ccccc2N)n1)[C@@H]1C[C@@H]2O[C@]2(C)CCC[C@H](C)[C@H](O)[C@@H](C)C(=O)C(C)(C)[C@@H](O)CC(=O)O1 | 0% (active)
27 | C=CCn1cc(C=C2C(=O)N(C)C(=O)N(C)C2=O)c2ccccc21 | -35.5% (active)
28 | CC1(CF)NC(=O)NC1=O (stereo not given) | 113% (inactive)
29 | O=C(O)C(F)F | 91.4% (inactive)
30 | COc1cc(NC(C)CCCNC2CN3CCC2CC3)c2ncccc2c1 (stereo not given) | -1.39% (active)
31 | O=S(OO)c1cc(Cl)c(O)c(Cl)c1 (stereo not given) | 112% (inactive)
32 | c1ccc2nc(OCCN3CC3)ccc2c1 | 69.3% (inactive)
33 | CCOC(=O)c1c(C)n(Cc2ccccc2)c2cc(CN(C)C)c(O)cc12 | 73.9% (inactive)
34 | CCC[CH2][Sn]1([CH2]CCC)[O]C(=O)c2cccc([N+](=O)[O-])c2C(=O)[O]1 | -79.4% (active)
35 | COc1ccc(C(=O)c2ccc([As]=O)cc2)cc1 (stereo not given) | -74.8% (active)
36 | C/C1=C/C(=O)O[C@@H]2C[C@@H](CC[C@H](C)/C=C\C=C\CC1)O[C@@](OCCc1ccccc1)([C@@H]1CSC(=O)N1)C2 | 12.2% (inactive)
37 | CC[C@H](C)[C@H](NC(=O)[C@H]1CCCCN1C)C(=O)N(C)[C@H](C[C@@H](OC(C)=O)c1nc(C(=O)N[C@@H](Cc2ccccc2)C[C@H](C)C(=O)OC)cs1)C(C)C | -7.99% (active)
38 | C#COc1cccc(Nc2ncnc3cc(NC(=O)CF)ccc23)c1 | 80.2% [6.25 µM] (inactive)
39 | O=[N+]([O-])c1ccc(CI)cc1 | 75.6% (inactive)
40 | CCC(O)(CN)c1ccccc1 (stereo not given) | 101% (inactive)
